The full ranking holds about 33,000 sequences; the median of “E-score (-0.5 to 0.5)” is about -0.011, and the highest 2% start at about 0.28. Shown is part of a subset that was picked to be rich in the highest values.
Target: T1, Gcr1 (UniProt P07261)
T1 sequence: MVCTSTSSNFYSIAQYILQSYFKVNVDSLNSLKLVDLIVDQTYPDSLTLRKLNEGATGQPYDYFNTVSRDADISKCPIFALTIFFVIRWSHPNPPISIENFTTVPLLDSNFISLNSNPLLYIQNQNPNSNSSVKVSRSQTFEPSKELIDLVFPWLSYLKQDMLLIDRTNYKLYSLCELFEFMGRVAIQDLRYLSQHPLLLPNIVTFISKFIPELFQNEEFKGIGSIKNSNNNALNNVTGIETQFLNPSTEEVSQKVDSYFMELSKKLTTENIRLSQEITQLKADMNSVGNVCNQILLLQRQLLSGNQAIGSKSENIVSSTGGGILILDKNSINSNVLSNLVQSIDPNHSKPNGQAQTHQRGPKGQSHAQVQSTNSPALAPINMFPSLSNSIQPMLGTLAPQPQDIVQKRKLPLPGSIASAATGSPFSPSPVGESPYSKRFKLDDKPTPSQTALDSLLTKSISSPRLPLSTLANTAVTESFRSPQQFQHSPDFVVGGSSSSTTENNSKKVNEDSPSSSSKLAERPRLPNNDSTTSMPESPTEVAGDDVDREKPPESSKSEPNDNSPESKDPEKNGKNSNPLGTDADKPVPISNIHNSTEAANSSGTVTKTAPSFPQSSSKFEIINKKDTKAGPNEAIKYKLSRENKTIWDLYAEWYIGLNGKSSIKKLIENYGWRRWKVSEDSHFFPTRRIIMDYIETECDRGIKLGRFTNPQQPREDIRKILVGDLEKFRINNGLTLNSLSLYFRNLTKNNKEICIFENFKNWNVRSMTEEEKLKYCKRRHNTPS
Test: PBM E-score (8-mer binding enrichment) (E-score (-0.5 to 0.5)); higher = stronger / more preferred TF binding
Conditions: protein concentration: 100 nM; construct: GST-full length
Summary of the method: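 Full-length yeast transcription factors or their DNA-binding domains, GST-tagged and expressed with PURExpress, were applied at about 100-200 nM to universal all-10-mer Agilent arrays. These arrays had been made double-stranded by primer extension on fresh or once-stripped slides. Detection used fluorescent anti-GST, normalisation used masliner, and E-scores for ungapped eight-base words pooled with reverse complements came from the Universal PBM Analysis Suite.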

| Sequence | PBM E-score |
| --- | --- |
| GAAGCGTC | 0.268 |
| GCTTCCAA | 0.443 |
| GAGATTCC | 0.363 |
| CGGGTTCA | -0.204 |
| ATTTTGGG | 0.274 |
| CGATTCCA | 0.178 |
| ACACGCCA | -0.163 |
| CGCATCCA | 0.323 |
| ACAGAGGT | 0.0543 |
| CCACCCTA | 0.0045 |
| GACGCATA | 0.141 |
| AGCACCTA | 0.241 |
| GCTTGGAA | -0.114 |
| AAGTGGCA | 0.238 |
| TACAAAAA | 0.0752 |
| ATAGTAGA | 0.191 |
| CATTCCAA | 0.0418 |
| CCTCAGAC | -0.19 |
| CCGCCCAC | 0.0451 |
| AGGCGCCC | 0.384 |
| GGAACCCA | 0.394 |
| TAGCGATA | -0.0939 |
| AGGAACCC | 0.414 |
| AAGTGAAC | -0.0708 |
| ATCTTCGC | -0.0394 |

| Sequence | PBM E-score |
| --- | --- |
| AGAACCCC | 0.0794 |
| GACATTCA | -0.094 |
| CGGGATGC | 0.332 |
| CGAGCCCA | -0.119 |
| GGGAACGA | -0.0791 |
| AGTGGTAA | -0.099 |
| CGATTCCC | 0.0331 |
| CTAATTTC | 0.189 |
| CGCCTGCA | -0.117 |
| CCGGATGC | 0.4 |
| CCCCACAC | 0.108 |
| ATGCTACG | 0.0159 |
| CCGGCAGC | 0.292 |
| TAACTGGA | 0.225 |
| GGATGGCA | -0.167 |
| GGATTGAC | -0.0943 |
| AATCTCGC | -0.0134 |
| ACCGCCTC | -0.14 |
| ACACAAGG | -0.0735 |
| AAGGTTCA | -0.179 |
| CACTGGAG | -0.0119 |
| TAGCCCCA | 0.139 |
| TATCTCGA | -0.115 |
| CGCTTCTA | 0.259 |
| GGAACGGA | -0.0468 |

| Sequence | PBM E-score |
| --- | --- |
| AGCTTATG | 0.0485 |
| ATATGCGA | 0.0152 |
| ACCGGACT | -0.0693 |
| ACGCGCAT | -0.0657 |
| AGATGCTA | 0.25 |
| CATCACGG | -0.01 |
| AAATCTTA | 0.111 |
| AGGCACCG | 0.04 |
| CAAGTTCG | -0.0211 |
| ATTACAGA | 0.053 |
| ACGCAGCG | 0.244 |
| GATGCGGC | 0.299 |
| TGGAACCA | 0.357 |
| ATACTATA | -0.0912 |
| CAGATTCC | 0.388 |
| TGGAGCCA | 0.205 |
| AAATCGTT | -0.0365 |
| GTCCAGAA | 0.0699 |
| TAGCACCA | 0.323 |
| CCGCAAAA | 0.0921 |
| AACGCTGC | 0.0719 |
| AGGATTCC | 0.373 |
| GGTTCCTA | 0.342 |
| AGAGGTAT | 0.196 |
| CGATCCAC | -0.153 |

| Sequence | PBM E-score |
| --- | --- |
| CTGGAACC | 0.375 |
| GAGTGGAC | -0.0196 |
| GGTCGAGA | -0.0372 |
| GTTCCTAA | 0.237 |
| ATAGAGGA | 0.346 |
| AAAATCCA | -0.012 |
| CAAGCCGA | -0.038 |
| ACCAATAA | 0.0976 |
| ATTTTTGG | 0.186 |
| AACGGAGG | -0.167 |
| GATGCCCC | 0.248 |
| AGGGCAGC | 0.0608 |
| CCACCGCC | -0.0958 |
| ATGGAAGA | -0.0302 |
| AGATCCCA | 0.265 |
| ACCTGTGG | -0.0729 |
| CCTGAGAC | -0.0674 |
| AGGTGCCA | 0.191 |
| AGCCCAGA | 0.0713 |
| TCAAGGCA | -0.127 |
| AATAAGAA | 0.328 |
| AGGGATCG | -0.151 |
| ATCGTGGA | 0.148 |
| AACCATAG | -0.00302 |
| CACGTGCC | -0.121 |

| Sequence | PBM E-score |
| --- | --- |
| AGGGAAGA | -0.198 |
| ACCTCTAA | 0.16 |
| TGACTCCA | 0.0388 |
| CAGGTATC | 0.311 |
| ACGAGCAC | -0.0665 |
| CCTTCTAC | 0.0671 |
| ACAAGATC | 0.0465 |
| ACTCTCTC | -0.288 |
| CAGGAATC | 0.394 |
| GAATTCCA | 0.369 |
| CCGGATTC | 0.313 |
| AGCGTCAA | 0.0252 |
| CGGCAGAC | -0.254 |
| CCGGCGTA | -0.139 |
| CGGATCGC | -0.0306 |
| CAGCTCGC | -0.117 |
| CCCCGCCC | 0.338 |
| GGGCGCTA | 0.32 |
| GAGGTGCC | 0.281 |
| ATTTCGGA | 0.285 |
| ATAAGTGA | -0.119 |
| ACTTCCAC | 0.261 |
| GCAGCCGC | 0.282 |
| CACCGGTC | -0.271 |
| GGCGTCAA | -0.0289 |

| Sequence | PBM E-score |
| --- | --- |
| AAGTTCGA | 0.0312 |
| CTGGATTC | 0.361 |
| ACTCTTCC | -0.211 |
| AAGATGCC | 0.31 |
| GAGGCGCA | 0.0503 |
| CTATAGAC | -0.109 |
| AAGGCGCC | 0.258 |
| CCGGCGCA | -0.0778 |
| ATAGGAAT | 0.27 |
| ATAATGGA | 0.196 |
| AAGAAGAA | 0.303 |
| GATCTCAC | -0.257 |
| GCCTTCGA | -0.126 |
| CCCCCGGC | -0.0149 |
| CAAGACGC | 0.238 |
| TCAGCTAA | -0.225 |
| AGCATCAC | 0.00094 |
| GAAGCTTC | 0.339 |
| CTTACCCC | -0.052 |
| CTTATAAC | -0.0336 |
| AAGGTGTC | 0.0915 |
| AGTTTAAT | 0.0173 |
| ATTAGGCG | 0.309 |
| CGGGGTGC | 0.226 |
| CCTTCCCA | 0.122 |

| Sequence | PBM E-score |
| --- | --- |
| CGTGGTAG | -0.133 |
| AGCAGCAT | -0.00516 |
| GCCCTGGA | -0.0767 |
| CATACTGG | 0.209 |
| ACTACTCG | 0.0127 |
| AAGGTGCC | 0.144 |
| AACCTAAG | -0.0759 |
| GTAGTGTA | -0.0351 |
| GTTCCAGA | 0.257 |
| CGGGTGTC | -0.116 |
| CCCAGAAA | 0.283 |
| CGATGGGC | -0.0735 |
| CTCTGGAA | 0.256 |
| ATTCCGAA | 0.147 |
| ATAAGAAA | 0.171 |
| ATTCCTAA | 0.284 |
| ATAATTAA | 0.134 |
| CCCTTGCA | -0.097 |
| TGGTGGAA | 0.124 |
| CCCTCTCA | -0.131 |
| TAAGCGGA | -0.143 |
| AATTCCCC | 0.0615 |
| CGCTGCTA | 0.155 |
| CTGCTGCC | -0.0289 |
| GCATCCCA | 0.309 |

| Sequence | PBM E-score |
| --- | --- |
| CCAGTTAG | 0.0191 |
| AAGTGGTG | 0.281 |
| TAGAACCA | 0.0906 |
| CTAAACGA | -0.00769 |
| AATTTACT | 0.155 |
| AGGCGCCG | 0.354 |
| AACCAGTG | -0.195 |
| CAAGCCAC | -0.124 |
| AATTCCAT | 0.191 |
| ACTTCCAA | 0.303 |
| TGAGGGAA | -0.101 |
| CAACTTCC | 0.321 |
| CTTCCACA | 0.349 |
| AGTGCGCG | -0.037 |
| CCCGAAAG | 0.224 |
| CGCAGCCA | 0.365 |
| GTAGTGGA | 0.285 |
| AGGGAGCG | 0.0432 |
| GAGAAGCC | 0.395 |
| CGGAAGCC | 0.451 |
| ACCACTAC | 0.129 |
| CGGATTCA | -0.0182 |
| ATGGCATC | 0.175 |
| ATACGAAT | 0.113 |
| CCAAAGGC | -0.185 |

| Sequence | PBM E-score |
| --- | --- |
| GATACGCA | 0.247 |
| CAAGCAGC | 0.324 |
| CGGGCATC | 0.282 |
| CCGGCGCC | 0.317 |
| TACCAGAA | 0.34 |
| ATAGGATG | 0.333 |
| GCCATCCA | 0.086 |
| AGGGTTCG | -0.0648 |
| AGTTCCAT | -0.107 |
| AGGATTGA | 0.106 |
| ACCTATCC | 0.0168 |
| ACCCTCCG | -0.333 |
| CTAGCATA | 0.017 |
| CAACGCTG | -0.0977 |
| CAACTGGA | 0.212 |
| CCCATAGC | -0.16 |
| ATAGAGAA | -0.111 |
| ACGGTAAG | -0.0708 |
| GAAGACGA | 0.198 |
| ACCGCCAT | -0.181 |
| AGATTTCG | 0.113 |
| CGATTCCG | -0.0838 |
| CGGCAGCA | -0.0108 |
